Test results reported in PubChem BioAssay (EPA / NIEHS).
Inconclusive results are not listed. Activity calls are given as the source filed them. How the source made its calls: active means hit-call score of the fitted dose curve at least 0.9, where 1 is the maximum; inconclusive means response in the unintended direction; inactive means score below 0.9.

Test: STM_H9_NormalizedViability: Cytotoxicity Assessment at 120 hours in the Stemina devTOX quickPredict H9 human embryonic stem cell (hESC)-based Assay (AID 2283784)
Experimental: STM_H9_viability utilizes undifferentiated H9 cells to measure cell viability.STM_H9_NormalizedViability is a component calculated in the STM_H9_viability assay. It measures cell viability using background corrected relative fluorescence units (RFU) value from the CellTiterFluor Assay normalized to the value of the 0.1% DMSO neutral control treatment (by 96-well plate)Data from the assay component STM_H9_Viability was analyzed at the assay endpoint STM_H9_Viability_Norm in the positive analysis fitting direction relative to DMSO as the negative control and baseline of activity. Using a type of viability reporter, loss-of-signal activity can be used to understand viability.
H9 hESCs maintained in a pluripotent state were exposed to test compound for 72h with chemical replenishment with media replacement every 24h. Cell-conditioned media from the final 24-h treatment period was collected for analysis of the targeted biomarker, and cell viability of the corresponding cell layer was assessed. The chemical library was tested in blinded fashion. Each test plate included 1uM Methotrexate (MTX; Selleck Chemicals, Houston, Texas) as a positive reference, 5 nM MTX as a negative reference, 0.1% DMSO as the neutral (vehicle) control, and sample-level media blanks.H9 cell-conditioned media from the final 24-h treatment period was collected for analysis of the targeted biomarker and cell viability was measured from the corresponding cell layer. Cell viability was measured using the CellTiter-Fluor assay (Promega, Madison, Wisconsin) based on proteolytic cleavage of a substrate to fluorescent signal proportional to the number of living cells. The cell viability Relative Fluorescence Unit (RFU) was background corrected and normalized to mean RFU of the neutral control (0.1% DMSO). The collected H9-cell-conditioned media samples were processed for targeted biomarker analysis as described (Palmer et al., 2013). Briefly, spent media samples were deproteinized (40% acetonitrile) and processed for UPLC-HRMS. Data acquisition was performed using 4 separate UPLC-HRMS systems, consisting of an Agilent 1290 Infinity LC system (Agilent Technologies) interfaced with an Agilent high-resolution mass spectrometer (models G6520A, G6520B, G6530A, and G6224A). A Waters Acquity UPLC BEH Amide column (2.1mm x 50mm, 1.7lm particle size; Waters, Milford, Massachusetts) maintained at 40C was applied for separation of metabolites using a 6.5min solvent gradient with 0.1% formic acid in water and 0.1% formic acid in acetonitrile (1.0ml/min flow rate). Data were acquired using MassHunter Acquisition software (version B 04.00, Agilent Technologies). The extracted ion chromatogram (EIC) areas for ORN, CYSS, and their respective spike-in C13-standards were determined using the Agilent MassHunter Quantitative Analysis software, version B.05.00 or newer (Agilent Technologies), and data were normalized as described in Palmer et al. (2017).
In the case of `CCC(C)(NC(=O)c1cc(Cl)c(C)c(Cl)c1)C(=O)CCl` (stereo unspecified), the AC50 is reported as 25.8 µM (active). In the case of `Oc1ccc(Cl)cc1Cc1ccccc1`, the outcome is reported as “inactive”. For `CC(C)(C)C(O)/C(=C\c1ccc(Cl)cc1Cl)n1cncn1` (stereo unspecified), the AC50 was 79.1 µM (active). For `CCOC1Oc2ccc(OS(C)(=O)=O)cc2C1(C)C` (stereo unspecified), the AC50 was 78.7 µM (active). For `O=C(Nc1ccccc1)Nc1cnns1`, the outcome was “inactive”. In the case of `C#CCN1C(=O)COc2cc(F)c(N3C(=O)C4=C(CCCC4)C3=O)cc21`, the AC50 is reported as 75.5 µM (active). For `O=S(=O)(O)C(F)(F)C(F)(F)C(F)(F)C(F)(F)C(F)(F)C(F)(F)C(F)(F)C(F)(F)F`, the outcome was “inactive”. With `CCC(C)Nc1c([N+](=O)[O-])cc(C(C)(C)C)cc1[N+](=O)[O-]` (stereo unspecified) the outcome was “inactive”. With `Oc1cc(Cl)ccc1Oc1ccc(Cl)cc1Cl` the AC50 was 88.2 µM (active). In the case of `Cc1[nH]c(=O)n(C(C)(C)C)c(=O)c1Cl`, the outcome is reported as “inactive”. For `CC(C)(C)C(O)C(Oc1ccc(Cl)cc1)n1cncn1` (stereo unspecified), the outcome was “inactive”. For `O=C(O)C(F)(F)C(F)(F)C(F)(F)C(F)(F)C(F)(F)C(F)(F)C(F)(F)F`, the outcome was “inactive”. With `CCOCN(C(=O)CCl)c1c(C)cccc1CC` the outcome was “inactive”. For `CC1(c2ccc(Oc3ccccc3)cc2)OC(=O)N(Nc2ccccc2)C1=O` (stereo unspecified), the AC50 was 3.35 µM (active). With `O=C(NC(=O)c1c(F)cccc1F)Nc1ccc(OC(F)(F)C(F)OC(F)(F)F)c(Cl)c1` (stereo unspecified) the outcome was “inactive”. For `O=S1OCC2C(CO1)C1(Cl)C(Cl)=C(Cl)C2(Cl)C1(Cl)Cl` (stereo unspecified), the AC50 was 78.4 µM (active).
